# Assay outcomes deposited in PubChem BioAssay by several laboratories.
# Sampled rows, rich in hits. Any-hit rate of the full collection: about 5.9%.
# ALR inh = inhibitors of human sulfhydryl oxidase ALR; purified ALR, DTT oxidation, H2O2 HRP-luminol luminescence; inhibition, % (no concentration beside the values); 290,000 compounds, 3.8% hits; P55789; AID 485317;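 active means mean replicate inhibition above about 79%, with every replicate also reaching it, limit read from the data; inconclusive means only one of the two criteria met; inactive means mean below limit and not every replicate reaching it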
# Target sequence (P55789 whole entry, looked up): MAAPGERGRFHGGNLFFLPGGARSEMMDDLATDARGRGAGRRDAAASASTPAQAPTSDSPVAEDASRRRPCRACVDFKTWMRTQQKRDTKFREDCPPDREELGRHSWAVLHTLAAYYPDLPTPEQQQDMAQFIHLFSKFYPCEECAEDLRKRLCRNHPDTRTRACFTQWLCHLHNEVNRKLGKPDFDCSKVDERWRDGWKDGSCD
# ABHD5-PLIN5 inh = inhibitors of human ABHD5-perilipin-5 interaction; Q00G26+Q8WTS1; inhibition, % at 4 µM; Split G. princeps luciferase complementation, luminescence, 4 h; 360,000 compounds, 0.78% hits;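 active means inhibition above the mean inhibition across every tested compound plus 3 SD, cut at about 22% in these data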;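 further: 0% = DMSO only wells and the 100% control is not disclosed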
# LANA-H2A inh = blocks KSHV LANA binding to histone H2A/H2B. cell-free LANA-H2A/H2B peptide, fluorescence polarization. inhibition, % (test concentration not listed). AID 2629. Q9QR71. 320,000 compounds, 0.6% hits; in the data active means inhibition mostly above about 10%, no sharp cut-off; inactive means mostly below about 6.7%
# rCAG binder = binds r(CAG) RNA repeats; 370,000 compounds, 1.3% hits; inhibition, % at 3 µM; AID 651821; r(CAG) RNA repeat, TO-PRO-1 dye displacement fluorescence;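 active means inhibition above the plate cutoff, the mean of all test compounds on that plate plus 3 SD, cut at about 35% in these data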;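 further: 0% = DMSO alone and 100% = 100 µM mitoxantrone as full dye displacement; higher means more dye released from RNA so lower well fluorescence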
# PRMT1 FP inh = PRMT1 (human) inhibition, primary screen; Q99873; 370,000 compounds, 1.3% hits; recombinant PRMT1, activity-based probe fluorescence polarization; inhibition, % at 2.79 µM;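 active means inhibition above about 21% made by adding two undisclosed values, limit read from the data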
# Rtt109 HAT inh = inhibitors of Candida albicans Rtt109/Vps75 histone acetyltransferase. Q5AAJ8. purified Rtt109/Vps75, ThioGlo CoA-SH fluorescence, 4 h. inhibition, % at 34.9 µM. 330,000 compounds, 0.16% hits;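 active means inhibition of at least 50% in every replicate; inconclusive means best replicate reaches 50% inhibition but some replicates fall short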
# Target sequence (Q5AAJ8 whole entry, looked up): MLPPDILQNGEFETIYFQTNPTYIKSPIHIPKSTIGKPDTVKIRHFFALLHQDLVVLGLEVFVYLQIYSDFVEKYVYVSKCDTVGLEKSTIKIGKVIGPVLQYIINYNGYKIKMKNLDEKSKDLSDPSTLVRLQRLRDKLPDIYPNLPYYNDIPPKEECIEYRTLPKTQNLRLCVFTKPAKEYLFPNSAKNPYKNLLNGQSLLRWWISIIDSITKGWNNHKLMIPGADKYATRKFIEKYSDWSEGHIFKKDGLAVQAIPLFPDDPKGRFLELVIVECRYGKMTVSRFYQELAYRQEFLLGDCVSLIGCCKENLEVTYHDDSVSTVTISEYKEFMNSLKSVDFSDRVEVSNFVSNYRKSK
# The depositor's hits bear a star; ? = inconclusive; / = no result shown; + = active, no number.
SMILES,ALR inh,ABHD5-PLIN5 inh,LANA-H2A inh,rCAG binder,PRMT1 FP inh,Rtt109 HAT inh
Cc1ccc(-c2[nH]c3ccccc3c2C(C[N+](=O)[O-])c2ccco2)cc1 (stereo not given),93.5*,9.1,-3.8,9.1,2.6,9.5
CCOC(=O)c1ccccc1NC(=O)COC(=O)C(CC(C)C)NC(N)=O (stereo not given),/,1.4,4.6,-7.0,-3.1,2.2
CC1(C)CC(NC(=O)N2c3ccccc3Sc3ccccc32)CC(C)(C)N1,98.8*,6.5,-0.6,2.2,1.5,-11.6
COc1ccccc1N1CCN(CCc2n[nH]c(=S)n2-c2ccccc2)CC1,96.9*,-7.6,0.4,-0.5,-0.7,4.4
CCCCOCCCNC(=O)C[C@H]1C[C@@]2(C(=O)OC)C(=C[C@H](C(C)C)O[C@@H]2C2CC2)N(Cc2ccc3c(c2)OCO3)C1=O,/,/,/,-1.0,-3.1,/
Cc1ccc(N2C(=O)C(Cl)=C(N3CCOCC3)C2=O)cc1Cl,9.9,13.2,-1.7,-2.7,17.0,-21.0
CCC[C@@H](/C=C/C(=O)OC(C)(C)C)Sc1ccc(OC)cc1,/,/,/,-0.8,3.3,/
S=c1[nH]nc(Nc2cccc(Cl)c2)s1,98.9*,0.4,-0.3,0.4,6.9,-0.2
CCN(CCCNC(=O)CC(C(=O)N1CCc2ccccc21)n1ccnc1)c1cccc(C)c1 (stereo not given),99.0*,7.1,-0.6,-2.7,-4.2,-1.2
Cc1ccc(-c2csc(NC(=O)CSc3nc(C)cs3)n2)cc1,?,0.9,-1.1,3.2,1.4,-15.9
CN(CCCNC(=O)C1CCC(=O)N1Cc1ccccc1Cl)c1ccccc1 (stereo not given),98.3*,1.9,-0.6,-6.2,3.2,6.9
Cc1ccc(Nc2c(-c3ccc(N4CCOCC4)cc3)nc3cnccn23)cc1,98.9*,11.7,-1.0,3.0,10.5,/
O=S1(=O)CC(N2CCN(CC3CC3)CC2)CN1CCc1ccccc1 (stereo not given),/,3.5,/,0.8,-2.1,/
Oc1ccc(-c2[nH]ncc2-c2cnn(-c3ccccc3)c2)c(O)c1,97.7*,3.2,0.2,6.3,2.7,9.4
O=C(CSc1ncnc2ccccc12)NCC(=O)c1ccccc1,96.9*,-1.8,0.1,-4.1,9.4,-15.1
O=C(Nc1ccc(F)cc1)N1CCOCC1,-3.0,5.5,1.3,1.7,-0.4,-5.0
COc1cc(-c2cc(-c3ccc(O)cc3)nc(N)c2C#N)ccc1O,96.7*,3.1,-1.6,5.6,1.1,3.9
CCCCn1nc(C(=O)NCC(=O)Nc2c(C)cccc2C)c2ccccc2c1=O,-3.9,-3.8,+,0.7,-2.7,5.6
CCCN1CCCCC(NC(=O)c2ccc(C)cc2C)C1=O (stereo not given),/,/,/,-1.6,2.3,/
COc1ccc(CCNC(=O)COC(=O)CSc2ccc(C(N)=O)cc2[N+](=O)[O-])cc1OC,/,1.2,/,8.5,22.3*,4.7
Nc1n[nH]c(N)c1N=Nc1cccc(F)c1,/,1.9,/,1.0,1.9,10.8
O=C(C1CCCN(S(=O)(=O)c2cnc[nH]2)C1)N1CCN(c2ccc(Cl)cc2)CC1 (stereo not given),95.8*,3.8,2.1,3.9,1.2,-3.6
CC(=O)N1[C@H](Cc2ccccc2)C=C[C@]1(C)C(=O)NCCc1c[nH]c2ccccc12,99.2*,-4.6,-10.6,1.0,2.3,-4.3
C[C@@H]1CCCN1c1ccc2c(c1)O[C@H]1CCN(C1)S2(=O)=O,/,/,/,2.3,1.5,/
Cn1cnc([N+](=O)[O-])c1Sc1nc2ccccc2[nH]1,98.8*,4.1,-2.6,-4.2,3.9,/
SMILES,ALR inh,ABHD5-PLIN5 inh,LANA-H2A inh,rCAG binder,PRMT1 FP inh,Rtt109 HAT inh
COC(=O)[C@]12C[C@H](CC(=O)NCC3CCCCC3)C(=O)N(Cc3ccc4c(c3)OCO4)C1=C[C@H](COCc1ccccc1)O[C@@H]2C,/,/,/,6.2,-5.6,/
Cc1ccc(C2NC(=O)c3[nH]nc(-c4ccccc4)c32)cc1 (stereo not given),/,/,/,3.7,0.6,/
O=[N+]([O-])c1ccc(-c2ccc(C=Nc3cccc4ccccc34)o2)cc1,-19.3,6.8,0.5,0.9,22.0*,-8.7
CCN(CC)CCN1c2ccccc2Sc2ccccc21,99.7*,14.6,5.3,0.0,-2.7,-0.4
O=C(CCCCl)Nc1nc(-c2ccc3c(c2)OCCO3)cs1,-14.9,2.6,3.5,2.6,0.4,-10.2
CC(NC(=O)/C(C#N)=C/c1ccc([N+](=O)[O-])o1)c1ccccc1 (stereo not given),/,28.7*,10.5,15.2,17.8,18.8
CCc1cc2c(=O)c(-c3nc4ccccc4n3C)c(COCC(=O)O)oc2cc1O,-64.1,0.7,1.6,4.7,2.4,-11.9
C=C/C(C)=C/C[C@H]1C(=C)CCC2[C@](C)(C(=O)O)CCC[C@@]21C (stereo not given in full),/,-1.8,0.5,/,/,-4.2
CN(C)S(=O)(=O)c1cccc(NC(=O)c2cccc(S(=O)(=O)N3CCc4ccccc43)c2)c1,/,-8.4,/,12.9,1.1,-3.4
Cc1ccc(C(=O)Nc2nc(C(N)C(C)C)cs2)cc1 (stereo not given),/,0.2,/,10.3,-1.7,/
CC1=CC2=NC(=O)/C(=C/c3coc4ccc(Cl)cc4c3=O)C(=N)N2O1,97.2*,5.2,-16.3,-26.4,-0.8,0.3
CCCCCCCCN1C(=O)[C@@H](CC(=O)NCCCCc2ccccc2)C[C@@]2(C(=O)OC)C1=C[C@H](C(C)(C)C)O[C@@H]2C,/,/,/,0.6,1.3,/
CCOC(=O)c1ccc(N=C2NC(=O)CS2)cc1,98.2*,3.2,0.8,0.4,4.5,7.2
Cc1cccc(N2CCN(C(=O)CC(NC(=O)c3ccccc3Cl)c3ccccc3)CC2)c1C (stereo not given),-3.8,0.4,1.8,0.3,0.9,/
COc1ccc(CC(=O)Oc2ccc(C(C)C)cc2)cc1S(=O)(=O)N1CCOCC1,11.8,13.4,-3.7,-4.8,-2.0,-11.1
Fc1cccc(Cc2c(-c3cccc(Cl)c3)nc3c(Cl)cc(C(F)(F)F)cn23)c1,/,4.0,/,5.3,3.1,/
O=C1c2ccccc2C(=O)N1/N=C/c1ccc(O)c(O)c1O,/,-0.1,/,/,/,35.7
CCOC(=O)c1sc2ccc(S(=O)(=O)N3CC(C)CC(C)C3)cc2c1N (stereo not given),/,-2.5,/,3.2,21.3*,-6.8
CC(C)CC(NC(=O)c1ccccc1)C(=O)OCC(=O)Nc1ccc(Br)cn1 (stereo not given),98.8*,-6.2,-9.4,3.2,-0.1,-2.0
COc1ccc(CCN(Cc2cccs2)S(=O)(=O)c2ccc(C)s2)cc1OC,/,/,/,5.5,3.1,/
O=C(CCc1ccccc1)Nc1ccncc1,-10.6,-11.3,3.5,0.3,-1.5,1.2
CCOC(=O)c1csc(NC(=O)C2CCCN(S(=O)(=O)c3ccc(C)cc3)C2)n1 (stereo not given),/,/,/,1.4,-0.2,/
CC(C)(C)Nc1nc(N2CCCC2)nc(N2CCCC2)n1,-25.7,5.6,-2.4,-2.8,-0.8,-4.8
O=C(/C=C/c1cccs1)Nc1nncs1,/,0.9,14.6*,-1.1,4.2,-3.3
CCCCn1c(N)c(N(CCC(C)C)C(=O)c2cc(Cl)nc3ccccc23)c(=O)[nH]c1=O,-7.3,18.6,-4.2,4.7,-3.9,3.8
CC(=O)N1CCC(=NNC(=O)c2cccs2)CC1,76.9*,6.5,0.8,-0.2,2.1,7.8
CCOc1ccc(N2C(=O)CC(N3CCOCC3)C2=O)cc1 (stereo not given),1.8,-9.3,4.6,3.5,9.7,/
